Screening results: PubChem, National Center for Advancing Translational Sciences (NCATS)
LASV entry inh = blocks Lassa virus binding or cell entry. Lassa virus pseudotyped entry inhibition, cell-based qHTS. Potency, µM (highest dose often 49.2 µM), inactives show at the highest dose activity change, negative = inhibition, hits mostly inhibitors. 18,000 compounds, 4.1% hits
MARV entry inh = blocks Marburg virus binding or cell entry; Marburg virus pseudotype entry/binding inhibition, cell-based; Potency, µM (highest dose often 49.2 µM), for the others: at the top dose activity change, negative = inhibition, hits mostly inhibitors; 18,000 compounds, 6.5% hits; AID 720532
The depositor's hits bear a star; ? = inconclusive; · = no result shown; ! = repeats disagree; [ ] = remark or other dose. A selection: hits, their analogues and other compounds. The true share with any hit is near 7.1%. The call rests on the fitted dose curve; tested in HEK293 cells. On the % scale 0 is the no-effect control and ±100 the full control effect; potency means the concentration at half of the fitted maximal effect.

SMILES	LASV entry inh	MARV entry inh
Cc1cc2c(c(=O)n1Cc1ccccc1)[C@H]1O[C@](CCCCN3C(=O)c4ccccc4C3=O)(Cc3ccccc31)O2	3%[8.59 µM]	15%[8.59 µM]
C[C@H]1CC[C@H]2C(=O)N(Cc3cccc([N+](=O)[O-])c3)C[C@H](O)CN2[C@H]1c1cccc(Br)c1	8%[8.59 µM]	-16%[8.59 µM]
CC(C)[C@@H](OCc1ccccc1)[C@H](C)C=NOC[C@@H](O)COCc1ccco1	-28%[8.59 µM]	14%[8.59 µM]
C=C1C(O)C2OC3(CCC(/C=C/C(C)C4CC(C)=CC5(OC(CC(C)(O)C(=O)O)CCC5O)O4)O3)CCC2OC1C(O)CC(C)C1OC2(CCCCO2)CCC1C (stereo not given)	?	0.15µM*
CCN(CC)CCOCCOC(=O)C(CC)(CC)c1ccccc1	?	22µM*
COc1ccc2c(c1)[C@@]1(OCCC=C[C@@H]1C)C(=O)N2CC1CC1	13%[8.59 µM]	-7%[8.59 µM]
CCCNC(=O)[C@H]1O[C@@H]1C(=O)N[C@H](C(=O)N1CCC[C@H]1C(=O)OC)[C@@H](C)CC	10µM*	2.5µM*
COC(=O)/C=C\c1cc(O)ccc1O	25µM*	10µM*
COc1ccc(C2CC(=O)c3ccc(OC)cc3O2)cc1 (stereo not given)	2%	-5%
CC(COc1ccccc1)N(CCCl)Cc1ccccc1 (stereo not given)	28µM*!	0%
OC[C@H]1O[C@H](c2ccccc2)C=C[C@H]1OCc1cccc(Br)c1	-19%[8.59 µM]	-11%[8.59 µM]
O[C@@H]1CN(CC2CCCCC2)[C@@H](c2ccccc2)C[C@@H]1n1cc(C2CC2)nn1	-27%	?
COc1cccc([C@@H]2Oc3ccc(Br)cc3C(=O)[C@@H]2OC(=O)N[C@H](C)C2CCCCC2)c1	-14%[8.59 µM]	-30%[8.59 µM]
C[C@@H]1C[C@@H]([C@H](O)CC2CC(=O)NC(=O)C2)C(=O)[C@@H](C)C1	2.8µM*	3.2µM*
O=C1C=CC(=C(c2ccc(O)cc2)c2ccc(O)cc2)C=C1	8.9µM*	13µM*
Oc1cc2c(cc1O)[C@@H]1c3ccc(O)c(O)c3OC[C@]1(O)C2	-20%	5.6µM*
COC1=CC(=O)C(O)=C/C1=C\C=C\c1ccccc1	-25%	16µM*
CC(=O)OC1CC2C(C)(C)C(O)CC[C@@]2(C)C2CC[C@@]3(C)C(c4ccoc4)OC(=O)C4O[C@@]43[C@]12C (stereo not given in full)	?	13µM*
COc1ccc2c(c1)O[C@H](c1ccc3c(c1)OCO3)[C@@H](OC(=O)NS(=O)(=O)c1ccc(F)cc1)C2=O	3%	8%
CCCCCCCc1cc2ccccc2c2c(C(=O)OC)cc(C(=O)OC)n12	-12%[8.59 µM]	25%[8.59 µM]
Fc1ccc(-c2ncn(CCCN3CCOCC3)c2-c2ccncc2)cc1	65%	-3%
COC[C@@H](O)[C@H]1OCc2ccccc2[C@H]1C=Cc1ccccc1	-2%[8.59 µM]	7%[8.59 µM]
O=C(Nc1ccc(C(=O)N2CCCCC2)cc1)c1ccccc1	32%	80%
COc1ccc(N2C(=O)N3[C@H](c4ccccc4)[C@@H](C)C[C@H]4c5ccccc5C[C@]43C2=O)cc1	4%[8.59 µM]	2%[8.59 µM]
Cc1ncc2c(c1CNC(=O)c1ccccc1F)CCN(C(=O)c1[nH]c3ccc(Cl)cc3c1C)C2	10µM*	?
SMILES	LASV entry inh	MARV entry inh
CCOC(=O)c1ccc(O)cc1	7%	13%
CCN(CC)C(=O)N[C@H]1C[C@@H]2c3cccc4[nH]cc(c34)C[C@H]2N(C)C1	-8%	5%
C[CH2][Hg][S]c1ccccc1C(=O)O	1.1µM*	?
COc1cccc(-c2c[nH]c3c(NN=Cc4ccncc4)ncnc23)c1	-65%	?
CC(=O)OC1CC2C(C)(C)C(O)CC[C@@]2(C)C2CC[C@@]3(C)C(c4ccoc4)OC(=O)C4OC43[C@]12C (stereo not given in full)	-8%	?
CCN1C(=NCc2cccc(Cl)c2)N[C@@H](CCc2ccccc2)[C@H](C(=O)OC)[C@H]1C	-21%[8.59 µM]	65%[8.59 µM]
COC(=O)[C@H](C(C)C)N(Cc1cc(OC)cc(OC)c1)S(=O)(=O)CCl	·	-23%
CCC(O)CNC(=O)c1cnn(-c2ncc3c(n2)-c2ccc(OC)cc2CC3)c1C1CC1 (stereo not given)	8%	0%
COc1cccc([C@H]2Oc3ccc(OC)cc3C(=NOC[C@@H](C)[C@H](OCc3ccccc3)C(C)C)[C@H]2O)c1	11%[8.59 µM]	10%[8.59 µM]
CN1CCC(=C2c3ccccc3Sc3ccccc32)CC1	?	4µM*
CN(C)CCOc1ccccc1Cc1ccccc1 (tested in a mixture with another compound)	-24%	?
COC1C(O)C(OC2CC[C@]3(C=O)C4C(OC(C)=O)C[C@@]5(C)C(C6=CC(=O)OC6)CC[C@]5(O)C4CC[C@]3(O)C2)OC(C)C1OC(C)=O (stereo not given in full)	0%	-13%
COc1cccc([C@@H]2Oc3ccc(Br)cc3[C@H](O)[C@@H]2O)c1	12%[8.59 µM]	?
COc1ccccc1C(=O)N(Cc1cc2cc3c(cc2nc1N(C)C)OCO3)CC1CCCO1 (stereo not given)	11µM*	13µM*
C[C@@H](COc1ccccc1)N(CCCl)Cc1ccccc1	20%[17.8 µM]	-28%[17.8 µM]
Cc1cccc(C)c1Nc1oc(-c2ccccc2)nc1C(C)(C)C	17%[8.59 µM]	2%[8.59 µM]
CC(C)c1ccc(Cn2ccc3c4c(N)nc(NC5CC5)nc4ccc32)cc1	13µM*	4µM*
COc1ccc(C=CC2=C[C@]3(C)C[C@]2(C)[C@H](c2ccc(OC)cc2)CC3=O)cc1	5%[8.59 µM]	4%[8.59 µM]
Cc1ccc(NC2=CC(=O)c3sc(C)nc3C2=O)cc1	3.5µM*	4µM*
O=C(Nc1ccccc1)OCC(CN1CCCCC1)OC(=O)Nc1ccccc1 (stereo not given)	-13%	13µM*
N#CC(C#N)=C(N)/C(C#N)=C/c1cc(O)c(O)c(O)c1	-4%	-11%
CCC(=O)N[C@@H]1c2ccccc2C2(CCN(Cc3[nH]c4c(Cl)cccc4c3C)CC2)[C@H]1OC	25µM*	11µM*
COc1ccc2c(c1)O[C@@H](c1ccc3c(c1)OCO3)[C@H](OC(=O)NS(=O)(=O)c1ccc(F)cc1)C2=O	0%	19%
CCCCCCCCNC(C)C(O)c1ccc(SC(C)C)cc1 (stereo not given)	11µM*	?
CCCCCCN1C[C@@H](O)[C@H](n2cc(COC(=O)c3ccccc3)nn2)C[C@H]1c1ccc(Cl)cc1	-24%	-12%
SMILES	LASV entry inh	MARV entry inh
COC(=O)Nc1nc2ccc(S(=O)(=O)c3ccc(NC(=O)Nc4cc(C(F)(F)F)ccc4F)cc3)cc2[nH]1	-20%	-29%
CC12C(=O)OC(=O)C1(C)C1CCC2O1 (stereo not given)	2.8µM*	3.5µM*
COc1cc2c(c(OC)c1OC)C1(c3ccccc3)CCCCCC1[C@@H]2NC(=O)C(F)(F)F (stereo not given in full)	·	-15%[8.59 µM]
O=C(c1cccs1)N1C[C@H](n2cc(C3CC3)nn2)[C@H](O)C[C@@H]1c1ccccc1	9%	14%
CC(C)CN1Cc2cc(Br)ccc2Oc2ccc(Cl)cc2S1(=O)=O	-10%	?
C[C@H]1CC[C@@H]2[C@@H](C)[C@H]3[C@H](C[C@H]4[C@@H]5CC=C6C[C@@H](O[C@]7(O[C@H]8O[C@@H](C)[C@@H](O)[C@@H](O)[C@@H]8O)C[C@@H](O[C@@H]8O[C@H](CO)[C@@H](O)[C@H](O)[C@@H]8O)[C@@H](O)[C@H](CO)O7)CC[C@]6(C)[C@H]5CC[C@@]34C)N2C1	14%[17.8 µM]	4%[17.8 µM]
COC(=O)CC=C[C@@H](C)[C@H](OC)c1c(Br)ccc2c1OCO2	5%[8.59 µM]	?
